From PubChem BioAssay (Tox21)
Where “and” joins values, the source holds several entries; their conditions need not be identical. Identical values can stand only once. Results filed as inconclusive are left out. The source holds several records for some structures; these can differ, active in one and inactive in another. Calls of active or inactive are those of the source. Unless noted, the call rests on the fitted dose curve.

Assays:
[1] = Nuclear factor erythroid 2-related factor 2/antioxidant responsive element (Nrf2/ARE) small molecule agonists: qHTS cell viability counter screen in human keratinocytes (AID 1919968; active means well fitted curve in the direction sought with a large enough effect in the repeat runs; an effect the other way counts as inactive or inconclusive; further: nearly all actives have a fitted effect of over 55% in size; further: potency means the concentration at half of the fitted maximal effect)
Method in brief: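 Cells of the KeratinoSens line were plated at 1,500 per well and left for 5 h before compound transfer from DMSO stocks. After a 23 h incubation (37 C, 5% CO2), CellTiter-Fluor was added. Signal was taken as fluorescence intensity 1 h later.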

[2] = Nuclear factor erythroid 2-related factor 2/antioxidant responsive element (Nrf2/ARE) small molecule agonists: luciferase reporter gene qHTS assay in human keratinocytes (AID 1919969); further: nearly all actives have a fitted effect of over 35% in size; further: potency means the concentration at half of the fitted maximal effect
[3] = biological target: Gonadotropin-releasing hormone receptor (Homo sapiens) (UniProt P30968); test: Human gonadotropin-releasing hormone receptor (GnRHR) small molecule agonists, calcium flux assay in GnRHR-HEK293 cells (AID 1920063); further: nearly all actives have a fitted effect of over 35% in size
Method in brief: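 Compounds dissolved in DMSO are pin-transferred onto dye-loaded GnRHR-HEK293 cells, which were seeded 18 h before at 37 C/5% CO2. Calcium signal is read as fluorescence intensity at 1 s intervals for 3 min.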

[4] = biological target: KiSS-1 receptor (Homo sapiens) (UniProt Q969F8); test: Human kisspeptin (KISS1R) small molecule agonists, calcium flux assay in KISS1R-HEK293 cells (AID 1920064; active means well fitted curve in the direction sought with a large enough effect in the repeat runs; an effect the other way counts as inactive or inconclusive)
Method in brief: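 Cell line: HEK293, stable human KISS1R. Dye loading 1 h at 37 C after 18 h culture. Read: kinetic fluorescence, 480/540 nm, 3 min at 1 s intervals.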

[5] = G protein-coupled receptor (GPCR) small molecule agonists, calcium flux assay: HEK293 wild type cell line counter screen (AID 1920065)
Method in brief: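 Tox21 10K compounds, 15 concentrations each in triplicate, pin-transferred in DMSO onto dye-loaded cells; kinetic read at 480/540 nm for 3 min, 1 s intervals.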

[6] = p53 small molecule agonists, cell-based qHTS assay with human liver microsomes (AID 1963577)
Method in brief: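 Compounds act here after metabolic activation: human liver microsomes and NADPH, both at 0.5 mg/mL final, were co-added to p53RE-bla cells. Incubation ran 16 h at 37 C, followed by LiveBLAzer detection.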

[7] = p53 small molecule agonists, cell-based qHTS assay with rat liver microsomes (AID 1963578)
Method in brief: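 Read-out is beta-lactamase reporter fluorescence (LiveBLAzer, 2 h, room temperature, dark) in p53RE-bla cells treated 16 h at 37 C with compound, rat liver microsomes and NADPH, both 0.5 mg/mL final.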

[8] = p53 small molecule agonists, cell-based qHTS assay with human liver microsomes: qHTS cell viability counter screen (AID 1963579); further: nearly all actives have a fitted effect of over 45% in size
Method in brief: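 Cells carrying the p53 response-element beta-lactamase reporter are treated for 16 h at 37 C with test compounds in the presence of human liver microsomes and NADPH (both 0.5 mg/mL final); ATP-based CellTiter-Glo luminescence then reports viability.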

[9] = p53 small molecule agonists, cell-based qHTS assay with rat liver microsomes: qHTS cell viability counter screen (AID 1963580); further: nearly all actives have a fitted effect of over 45% in size
Method in brief: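 Luminescent ATP readout (CellTiter-Glo, 30 min at room temperature) reports viability of p53RE-bla HCT-116 cells after 16 h at 37 C with test compounds under metabolic activation by rat liver microsomes and NADPH at 0.5 mg/mL final each.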

[10] = p53 small molecule agonists, cell-based qHTS assay: qHTS cell viability counter screen (AID 1963581); further: nearly all actives have a fitted effect of over 45% in size
Method in brief: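 ATP content measured by luminescence in HCT-116 p53RE-bla cells treated 16 h at 37 C, same wells as the reporter screen.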

[11] = p53 small molecule agonists, cell-based qHTS assay (AID 1963582; active means well fitted activation curve with a large enough effect in the signal ratio in the repeat runs, not every such curve was filed as active; the % refers to the signal ratio)
Method in brief: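 16 h compound exposure (37 C) of p53 response element–bla cells, preceded by 5 h recovery at 37 C/5% CO2; read-out via LiveBLAzer B/G FRET substrate, 2 h RT, fluorescence intensity.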

[12] = biological target: 5-hydroxytryptamine receptor 2A (Homo sapiens) (UniProt P28223); test: 5-hydroxytryptamine receptor 2A (HTR2A) small molecule antagonists, cell-based qHTS assay (AID 1963586); further: nearly all actives have a fitted effect of over 45% in size
Method in brief: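 CHO cells stably expressing human HTR2A were plated for 18 h at 37 C, then loaded with calcium dye for 1 h. Compounds were preincubated 5 min at room temperature before DOI (4 nM solution) was added. Kinetic fluorescence was read for 3 min.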

[13] = biological target: 5-hydroxytryptamine receptor 2A (Homo sapiens) (UniProt P28223); test: 5-hydroxytryptamine receptor 2A (HTR2A) small molecule agonists, cell-based qHTS assay (AID 1963587); further: nearly all actives have a fitted effect of over 30% in size; further: potency means the concentration at half of the fitted maximal effect
Method in brief: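 HTR2A-CHO cells, plated 18 h at 37 C/5% CO2, dye-loaded 1 h at 37 C; compounds in DMSO added by pin tool (agonist mode). Intracellular calcium flux read as kinetic fluorescence on FDSS over 2 min at 1 s intervals.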

[14] = biological target: Muscarinic acetylcholine receptor M1 (Homo sapiens) (UniProt P11229); test: Cholinergic receptor muscarinic 1 (CHRM1) small molecule antagonists, cell-based qHTS assay (AID 1963588); further: nearly all actives have a fitted effect of over 40% in size
Method in brief: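 Compounds were tested at 15 concentrations in three independent runs. Dye-loaded CHRM1-CHO cells were exposed 5 min at room temperature before stimulation by acetylcholine added at 50nM. Intracellular calcium was read kinetically on FDSS for 3 min.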

[15] = biological target: Muscarinic acetylcholine receptor M1 (Homo sapiens) (UniProt P11229); test: Cholinergic receptor muscarinic 1 (CHRM1) small molecule agonists, cell-based qHTS assay (AID 1963589); further: nearly all actives have a fitted effect of over 35% in size
Method in brief: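 Homogeneous fluorescence calcium flux, agonist mode. Human M1-expressing CHO cells; compound dosed at 15 concentrations, three independent runs; signal sampled every 1 sec.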

[16] = cAMP Responsive Elements (CRE) small molecule agonists, cell-based qHTS assay (AID 1963590)
Method in brief: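 HEK 293T cells stably bearing CRE-bla were plated at 2,000 cells per well and rested 18 h. Compounds, positive controls or DMSO were added for 3 h at 37 C. LiveBLAzer B/G substrate was then loaded for 2 h at room temperature.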

[17] = cAMP Responsive Elements (CRE) small molecule antagonists, cell-based qHTS assay (AID 1963591; active means well fitted inhibition curve with a large enough effect in the signal ratio in the repeat runs, not every such curve was filed as active; the % refers to the signal ratio)
Method in brief: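 First, CRE-bla HEK293T cells settled 18 h at 37 C. Next, compound and 0.25 uM final NKH477 were applied for 3 h. Last, LiveBLAzer B/G substrate was loaded for 2 h at room temperature.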

[18] = biological target: D(2) dopamine receptor (Homo sapiens) (UniProt P14416); test: Dopamine D2 receptor (DRD2) small molecule agonists, cell-based qHTS assay (AID 1963594); further: nearly all actives have a fitted effect of over 35% in size
Method in brief: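 HEK293 cells stably expressing DRD2 were cultured 24 h at 37 C, then given Ro20-1724 (0.1 mM final) and compounds for 10 min at room temperature. NKH477 (200nM) was then added for 30 min. cAMP was read by HTRF.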

[19] = biological target: D(2) dopamine receptor (Homo sapiens) (UniProt P14416); test: Dopamine D2 receptor (DRD2) small molecule antagonists, cell-based qHTS assay (AID 1963595; active means well fitted inhibition curve with a large enough effect in the signal ratio in the repeat runs, with a control signal flat; the % refers to the signal ratio)
Method in brief: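 Cells were plated and grown for 24 h at 37 °C. Ro20-1724 (0.1 mM final) went in first, then compound for 10 min. NKH477 (200 nM) with quinpirole (12 nM) followed for 30 min at RT, then HTRF detection reagents for 1 h.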

[20] = biological target: Beta-2 adrenergic receptor (Homo sapiens) (UniProt P07550); test: Adrenergic beta2 receptor (ADRB2) small molecule antagonists, cell-based qHTS assay (AID 1963592); further: series mostly up to about 92 µM; nearly all actives have a fitted effect of over 50% in size
Method in brief: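 Assay format: CHO-ADRB2 cells, 18-20hr seeding at 37C/5% CO2, then compound plus 1nM isoproterenol agonist mix for 0.5hr RT. Homogeneous time-resolved fluorescence cAMP detection after 1hr, expressed as 665/615 nm ratio.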
On the % scale 0 is the no-effect control and ±100 the full control effect.

Sequence of D(2) dopamine receptor (Homo sapiens) (P14416 whole entry, looked up): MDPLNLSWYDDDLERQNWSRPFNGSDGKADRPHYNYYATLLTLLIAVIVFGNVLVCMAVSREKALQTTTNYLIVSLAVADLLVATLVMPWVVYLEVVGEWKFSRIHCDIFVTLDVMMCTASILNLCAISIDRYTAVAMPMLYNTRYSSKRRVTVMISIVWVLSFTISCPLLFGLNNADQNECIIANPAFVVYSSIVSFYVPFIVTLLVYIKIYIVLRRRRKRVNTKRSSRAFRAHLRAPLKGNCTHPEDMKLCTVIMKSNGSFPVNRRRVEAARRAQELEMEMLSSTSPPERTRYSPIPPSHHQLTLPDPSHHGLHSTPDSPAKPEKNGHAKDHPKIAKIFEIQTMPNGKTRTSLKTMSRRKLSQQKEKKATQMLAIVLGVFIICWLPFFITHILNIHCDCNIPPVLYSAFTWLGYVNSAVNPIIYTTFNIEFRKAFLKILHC
Sequence of Gonadotropin-releasing hormone receptor (Homo sapiens) (P30968 whole entry, looked up): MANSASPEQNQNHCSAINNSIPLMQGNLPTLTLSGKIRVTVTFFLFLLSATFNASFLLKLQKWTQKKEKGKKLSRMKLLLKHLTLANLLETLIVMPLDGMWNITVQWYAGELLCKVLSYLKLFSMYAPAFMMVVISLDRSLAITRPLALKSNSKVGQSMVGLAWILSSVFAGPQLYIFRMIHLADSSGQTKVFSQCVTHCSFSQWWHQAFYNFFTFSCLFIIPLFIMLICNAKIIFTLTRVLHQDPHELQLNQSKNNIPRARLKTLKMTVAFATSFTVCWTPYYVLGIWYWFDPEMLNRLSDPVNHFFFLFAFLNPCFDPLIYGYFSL
Sequence of Muscarinic acetylcholine receptor M1 (Homo sapiens) (P11229 whole entry, looked up): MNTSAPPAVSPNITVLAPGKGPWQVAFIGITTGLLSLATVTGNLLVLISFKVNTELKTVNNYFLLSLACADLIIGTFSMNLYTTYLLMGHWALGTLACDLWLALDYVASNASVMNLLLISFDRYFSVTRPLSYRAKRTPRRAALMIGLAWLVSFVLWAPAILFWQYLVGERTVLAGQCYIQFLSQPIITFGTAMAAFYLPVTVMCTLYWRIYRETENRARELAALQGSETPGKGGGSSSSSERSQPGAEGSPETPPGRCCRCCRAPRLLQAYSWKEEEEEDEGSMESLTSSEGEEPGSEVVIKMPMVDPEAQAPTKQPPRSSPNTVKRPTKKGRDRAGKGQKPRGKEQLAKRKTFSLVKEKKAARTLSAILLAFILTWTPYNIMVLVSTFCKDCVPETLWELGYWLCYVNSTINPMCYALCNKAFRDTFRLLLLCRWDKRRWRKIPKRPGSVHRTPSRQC
Sequence of Beta-2 adrenergic receptor (Homo sapiens) (P07550 whole entry, looked up): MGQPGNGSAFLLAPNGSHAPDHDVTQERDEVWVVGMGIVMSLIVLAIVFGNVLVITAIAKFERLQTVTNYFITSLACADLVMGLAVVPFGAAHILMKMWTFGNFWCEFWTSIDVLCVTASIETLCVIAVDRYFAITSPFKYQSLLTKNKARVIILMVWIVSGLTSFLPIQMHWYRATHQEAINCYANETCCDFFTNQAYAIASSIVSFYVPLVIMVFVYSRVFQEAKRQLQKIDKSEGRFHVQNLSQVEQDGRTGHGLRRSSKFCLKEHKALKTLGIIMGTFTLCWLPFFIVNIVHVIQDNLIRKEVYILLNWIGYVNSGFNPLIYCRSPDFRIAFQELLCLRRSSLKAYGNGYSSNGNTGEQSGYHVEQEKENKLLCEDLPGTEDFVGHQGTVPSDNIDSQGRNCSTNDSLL
Sequence of 5-hydroxytryptamine receptor 2A (Homo sapiens) (P28223 whole entry, looked up): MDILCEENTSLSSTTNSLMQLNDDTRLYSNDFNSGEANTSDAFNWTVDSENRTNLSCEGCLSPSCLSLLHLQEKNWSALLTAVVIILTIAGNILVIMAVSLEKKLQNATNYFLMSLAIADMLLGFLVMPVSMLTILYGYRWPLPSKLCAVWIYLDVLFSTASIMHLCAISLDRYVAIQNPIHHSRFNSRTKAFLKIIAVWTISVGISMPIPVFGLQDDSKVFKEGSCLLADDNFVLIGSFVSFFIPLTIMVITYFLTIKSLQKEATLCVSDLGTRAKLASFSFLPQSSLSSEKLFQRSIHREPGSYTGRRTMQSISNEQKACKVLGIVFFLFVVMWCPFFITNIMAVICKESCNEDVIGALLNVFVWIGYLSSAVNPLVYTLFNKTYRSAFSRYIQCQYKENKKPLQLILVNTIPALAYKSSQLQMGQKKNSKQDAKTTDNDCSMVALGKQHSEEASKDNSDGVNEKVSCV
Sequence of KiSS-1 receptor (Homo sapiens) (Q969F8 whole entry, looked up): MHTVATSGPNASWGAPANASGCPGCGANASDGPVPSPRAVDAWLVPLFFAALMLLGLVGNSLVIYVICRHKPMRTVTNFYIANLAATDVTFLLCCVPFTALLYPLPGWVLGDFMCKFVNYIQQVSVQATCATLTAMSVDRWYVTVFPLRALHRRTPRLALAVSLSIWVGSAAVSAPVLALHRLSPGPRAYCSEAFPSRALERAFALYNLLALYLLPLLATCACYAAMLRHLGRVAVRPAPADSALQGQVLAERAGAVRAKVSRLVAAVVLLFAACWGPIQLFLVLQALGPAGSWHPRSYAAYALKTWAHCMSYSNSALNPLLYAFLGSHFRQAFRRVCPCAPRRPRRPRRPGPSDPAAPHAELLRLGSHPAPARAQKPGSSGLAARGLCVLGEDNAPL

C/C(Cl)=C/CCl
inactive: Potency [1] | Potency [2] | Potency [3] | Potency [4] | Potency [5] | Potency [6] | Potency [7] | Potency [8] | Potency [9] | Potency [10] | Potency [11] | Potency [12] | Potency [13] | Potency [14] | Potency [15] | Potency [16] | Potency [17] | Potency [18] | Potency [19]

CN(C)c1ccc(/C=C/c2ccc([N+](=O)[O-])cc2)cc1
inactive: activity change, negative = cytotoxicity [1] 0.836% [at 8.39 µM] | activity, positive = activation [2] 12.5% [at 8.39 µM] | activity change [3] 5.74% [at 5.22 µM, stronger effect = higher value] | activation [4] 7.36% [at 6.97 µM] | activation [5] 0.221% [at 5.23 µM] | activation [6] -2.79% [at 5.99 µM] | activation [7] -4.52% [at 5.99 µM] | activity change, negative = cytotoxicity [8] 0.0681% [at 5.99 µM] | activity change, negative = cytotoxicity [9] -5.21% [at 5.99 µM] | activity change, negative = cytotoxicity [10] -1.3% [at 5.99 µM] | activation [11] -2.24% [at 5.99 µM] | activity, negative = inhibition [12] -0.541% [at 5.62 µM] | activation [13] 13.3% [at 7.02 µM] | activity, negative = inhibition [14] -8.69% [at 5.58 µM] | activation [15] 0.732% [at 6.97 µM] | activation [16] -3.18% [at 8.39 µM] | activity change, negative = inhibition [20] 1.64% [at 8.39 µM] | activation [18] -5.78% [at 8.39 µM] | activity change, negative = inhibition [19] -2.29% [at 8.38 µM]

CC(C)(C)c1cc(C(C)(C)C)c(O)c(C(C)(C)C)c1
inactive and 48.6 µM (active): Potency [1]
active: Potency [2] 30.6 µM | Potency [13] 5.49 µM
inactive: Potency [3] | Potency [4] | Potency [5] | Potency [6] | Potency [7] | Potency [8] | Potency [9] | Potency [10] | Potency [11] | Potency [12] | Potency [14] | Potency [15] | Potency [16] | Potency [17] | Potency [18] | Potency [19]

C[N+](C)(C)CC[N+]1(C)Cc2c(Cl)c(Cl)c(Cl)c(Cl)c2C1
inactive: Potency [1] | Potency [2] | Potency [3] | Potency [4] | Potency [5] | Potency [6] | Potency [7] | Potency [8] | Potency [9] | Potency [10] | Potency [11] | Potency [12] | Potency [13] | Potency [14] | Potency [15] | Potency [16] | Potency [18]

Cc1occc1S
active: Potency [2] 68.6 µM
inactive: Potency [1] | Potency [3] | Potency [4] | Potency [5] | Potency [6] | Potency [7] | Potency [8] | Potency [9] | Potency [10] | Potency [11] | Potency [12] | Potency [13] | Potency [14] | Potency [15] | Potency [16] | Potency [20] | Potency [18] | Potency [19]

Cc1ccc(NC(=O)N(C)C)cc1NC(=O)N(C)C
inactive: Potency [1] | Potency [2] | Potency [3] | Potency [4] | Potency [5] | Potency [6] | Potency [7] | Potency [8] | Potency [9] | Potency [10] | Potency [11] | Potency [12] | Potency [13] | Potency [14] | Potency [15] | Potency [16] | Potency [18] | Potency [19]

CC(=O)Nc1ncc([N+](=O)[O-])s1
inactive: Potency [1] | Potency [2] | Potency [3] | Potency [4] | Potency [5] | Potency [6] | Potency [7] | Potency [8] | Potency [9] | Potency [10] | Potency [11] | Potency [12] | Potency [13] | Potency [14] | Potency [15] | Potency [16] | Potency [20] | Potency [18] | Potency [19]
